The source of these data is PubChem BioAssay (NCI).

About 79,000 compounds went through this panel and 15% of them were active in at least one assay; those are over-represented in the sample as a whole. Values without a mark were called inactive. The source made the active and inactive calls. No stated cut-off is given here; in the data, active means growth inhibition above about 70%; inactive means the rest.

The nature of test [1]: NCI Yeast Anticancer Drug Screen. Data for the rad50 strain (AID 155).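 Further: 0% = growth of vehicle-only cultures of the same strain.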 As to conditions: S. cerevisiae rad50 strain growth inhibition, hits give high values. A digest of the protocol:
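A DNA repair-deficient yeast mutant serves as the test organism; compound-induced growth inhibition is calculated against vehicle-treated cells.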

Test [2] in a line: NCI Yeast Anticancer Drug Screen. Data for the mec2-1 strain (AID 157). As to conditions: S. cerevisiae mec2-1 strain, hits give high values. A digest of the protocol: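 Readout is yeast growth inhibition, normalised to vehicle-treated controls, in the mec2-1 strain exposed to compound.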
Test [3] can be described thus: NCI Yeast Anticancer Drug Screen. Data for the sgs1 mgt1 strain (AID 161).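 Further: 0% = growth of cultures given vehicle only.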 The note with it: S. cerevisiae sgs1 mgt1 strain, hits give high values. A digest of the protocol: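 Compounds are added to genetically altered yeast, and growth is compared with cultures given vehicle alone to give percent inhibition.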
A short description of test [4]: NCI Yeast Anticancer Drug Screen. Data for the cln2 rad14 strain (AID 165).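 Further: 0% = growth equal to vehicle treated cultures.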 As to conditions: S. cerevisiae cln2 rad14 strain, hits give high values. A digest of the protocol:
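Relative to vehicle controls, growth inhibition of compound-treated cln2 rad14 yeast was recorded.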

Test [5] in a line: NCI Yeast Anticancer Drug Screen. Data for the bub3 strain (AID 167). As to conditions: S. cerevisiae bub3 mutant strain, hits give high values. A digest of the protocol:
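Inhibition values come from growth of compound-treated mutant yeast normalised to vehicle-treated controls.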

Test [6] in a line: NCI Yeast Anticancer Drug Screen. Data for the mlh1 rad18 strain (AID 175). The note with it: S. cerevisiae mlh1 rad18 strain growth inhibition, hits give high values. A digest of the protocol:
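Test agents were incubated with a yeast strain of defined genotype (DNA damage repair defect). Inhibition of growth was derived by comparison with vehicle-exposed cultures.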

[7] abbreviates: at 5.0 µM (retest, dose inferred, filed as 0.5).
[8] abbreviates: at 50.0 µM (retest, dose inferred, filed as 5.0).

As for `O=C1C=CC(=O)N1Cc1ccccc1`, the growth inhibition is 98% (active) in test [1] (setting [7]); 99% (active) in test [1] (setting [8]); 99.3% (active) in test [1] (at 50.0 µM); 100% (active) in test [2] (setting [7]); 100% (active) in test [2] (setting [8]); 99.7% (active) in test [2] (at 50.0 µM). Further, the growth inhibition is 97% (active) in test [3] (setting [7]); 99% (active) in test [3] (setting [8]); 99.5% (active) in test [3] (at 50.0 µM); 97% (active) in test [4] (setting [7]); 100% (active) in test [4] (setting [8]); 99% (active) in test [4] (at 50.0 µM). Also, the growth inhibition in test [5] (setting [7]) was 99% (active); in test [5] (setting [8]), 100% (active); in test [5] (at 50.0 µM), 99.3% (active); in test [6] (setting [7]) it was 95% (active); in test [6] (setting [8]), 100% (active); in test [6] (at 50.0 µM) it was 99.2% (active).

As for `CCCCN(c1ccccc1)c1ncnc2c1ncn2C`, the growth inhibition is 1% in test [1] (setting [7]); 83% (active) in test [1] (setting [8]); 89.7% (active) in test [1] (at 50.0 µM); -3% in test [2] (setting [7]); 86% (active) in test [2] (setting [8]); 79.8% (active) in test [2] (at 50.0 µM). Besides, the growth inhibition is 0% in test [3] (setting [7]); 86% (active) in test [3] (setting [8]); 89% (active) in test [3] (at 50.0 µM); 0% in test [4] (setting [7]); 76% (active) in test [4] (setting [8]); 74.2% (active) in test [4] (at 50.0 µM). Moreover, the growth inhibition in test [5] (setting [7]) is 6%; in test [5] (setting [8]), 88% (active); in test [5] (at 50.0 µM), 79.2% (active); in test [6] (setting [7]) it was 5%; in test [6] (setting [8]) it was 89% (active); in test [6] (at 50.0 µM), 89.9% (active).

For `O=Cc1[nH]c(=S)[nH]c(=O)c1Cc1cccc2ccccc12`, the growth inhibition in test [1] (setting [7]) is -8%; in test [1] (setting [8]), 96% (active); in test [1] (at 50.0 µM) it was 97.9% (active); in test [2] (setting [7]), -3%; in test [2] (setting [8]), 98% (active); in test [2] (at 50.0 µM), 97.8% (active). Moreover, the growth inhibition is 11% in test [3] (setting [7]); 99% (active) in test [3] (setting [8]); 98.8% (active) in test [3] (at 50.0 µM); 0% in test [4] (setting [7]); 98% (active) in test [4] (setting [8]); 91.8% (active) in test [4] (at 50.0 µM). Also, the growth inhibition in test [5] (setting [7]) was -19%; in test [5] (setting [8]), 98% (active); in test [5] (at 50.0 µM) it was 98% (active); in test [6] (setting [7]), -3%; in test [6] (setting [8]), 98% (active); in test [6] (at 50.0 µM), 98.9% (active).

On to `COc1nc2c(ccn2C2OC(COC(C)=O)C(OC(C)=O)C(OC(C)=O)C2OC(C)=O)c(=O)n1C` (stereo not given), for which the growth inhibition was 2% in test [1] (setting [7]); -2% in test [1] (setting [8]); 15.2% in test [1] (at 50.0 µM); 1% in test [2] (setting [7]); -4% in test [2] (setting [8]); 14.8% in test [2] (at 50.0 µM). Moreover, the growth inhibition in test [3] (setting [7]) is -5%; in test [3] (setting [8]) it was -5%; in test [3] (at 50.0 µM), 4.45%; in test [4] (setting [7]), -2%; in test [4] (setting [8]), -3%; in test [4] (at 50.0 µM), 2.35%. Besides, the growth inhibition in test [5] (setting [7]) is -2%; in test [5] (setting [8]), -8%; in test [5] (at 50.0 µM) it was -5.9%; in test [6] (setting [7]), 1%; in test [6] (setting [8]), -2%; in test [6] (at 50.0 µM), 2.15%.

With `COC(=O)CNC(=O)C(F)(F)F`, the growth inhibition in test [1] (setting [7]) is -160%; in test [1] (setting [8]) it was -152%; in test [1] (at 50.0 µM), 81.8% (active); in test [2] (setting [7]) it was -47%; in test [2] (setting [8]) it was -49%; in test [2] (at 50.0 µM), 68.1%. Also, the growth inhibition in test [3] (setting [7]) was -61%; in test [3] (setting [8]), -58%; in test [3] (at 50.0 µM) it was 71.7% (active); in test [4] (setting [7]), -61%; in test [4] (setting [8]), -66%; in test [4] (at 50.0 µM) it was 75.6% (active). For the same compound, the growth inhibition is -65% in test [5] (setting [7]); -73% in test [5] (setting [8]); 59.1% in test [5] (at 50.0 µM); -141% in test [6] (setting [7]); -111% in test [6] (setting [8]); 80.5% (active) in test [6] (at 50.0 µM).

Regarding `Nc1ccc2oc(=O)c3ccccc3c2c1`, the growth inhibition is 18% in test [1] (setting [7]); 94% (active) in test [1] (setting [8]); 85.3% (active) in test [1] (at 50.0 µM); 7% in test [2] (setting [7]); 69% in test [2] (setting [8]); 36.6% in test [2] (at 50.0 µM). Moreover, the growth inhibition in test [3] (setting [7]) was 10%; in test [3] (setting [8]), 85% (active); in test [3] (at 50.0 µM) it was 48%; in test [4] (setting [7]), 8%; in test [4] (setting [8]), 30%; in test [4] (at 50.0 µM) it was 6.8%. Also, the growth inhibition in test [5] (setting [7]) is -3%; in test [5] (setting [8]) it was 74% (active); in test [5] (at 50.0 µM) it was 33.1%; in test [6] (setting [7]), 22%; in test [6] (setting [8]) it was 94% (active); in test [6] (at 50.0 µM), 86.8% (active).

Take `CC(C)(C)N1OC2(c3ccccc3)OC3N(C(C)(C)C)OC4(c5ccccc5)OC1C2(c1ccccc1)C34c1ccccc1` (stereo not given): the growth inhibition in test [1] (setting [7]) is -4%; in test [1] (setting [8]), 99% (active); in test [1] (at 50.0 µM), 93.7% (active); in test [2] (setting [7]) it was -2%; in test [2] (setting [8]), 100% (active); in test [2] (at 50.0 µM) it was 97.9% (active). In addition, the growth inhibition in test [3] (setting [7]) is -5%; in test [3] (setting [8]), 99% (active); in test [3] (at 50.0 µM) it was 72% (active); in test [4] (setting [7]), 4%; in test [4] (setting [8]), 99% (active); in test [4] (at 50.0 µM) it was 98% (active). Further, the growth inhibition in test [5] (setting [7]) is 1%; in test [5] (setting [8]), 99% (active); in test [5] (at 50.0 µM) it was 99.2% (active); in test [6] (setting [7]), 0%; in test [6] (setting [8]), 99% (active); in test [6] (at 50.0 µM) it was 96% (active).

Regarding `O=[N+]([O-])c1ccc(CC(c2ccc([N+](=O)[O-])cc2)(c2ccc([N+](=O)[O-])cc2)c2ccc([N+](=O)[O-])cc2)cc1`, the growth inhibition in test [1] (setting [7]) was 2%; in test [1] (setting [8]), -3%; in test [1] (at 50.0 µM), 5.05%; in test [2] (setting [7]), 1%; in test [2] (setting [8]) it was 1%; in test [2] (at 50.0 µM), 12.6%. The growth inhibition in test [3] (setting [7]) is 1%; in test [3] (setting [8]), -16%; in test [3] (at 50.0 µM), -19.3%; in test [4] (setting [7]), 5%; in test [4] (setting [8]), -20%; in test [4] (at 50.0 µM), 8.7%. Moreover, the growth inhibition was 5% in test [5] (setting [7]); 4% in test [5] (setting [8]); 41% in test [5] (at 50.0 µM); 0% in test [6] (setting [7]); 1% in test [6] (setting [8]); 26.9% in test [6] (at 50.0 µM).

For `O=C(O)/C=C/c1ccc2c(c1)CC1(Cc3ccccc3C1)C2`, the growth inhibition is 27% in test [1] (setting [7]); 82% (active) in test [1] (setting [8]); 45.6% in test [1] (at 50.0 µM); 40% in test [2] (setting [7]); 90% (active) in test [2] (setting [8]); 66.2% in test [2] (at 50.0 µM). In addition, the growth inhibition in test [3] (setting [7]) is 84% (active); in test [3] (setting [8]), 87% (active); in test [3] (at 50.0 µM), 73% (active); in test [4] (setting [7]) it was 64%; in test [4] (setting [8]) it was 93% (active); in test [4] (at 50.0 µM), 83.3% (active). Besides, the growth inhibition in test [5] (setting [7]) was 85% (active); in test [5] (setting [8]) it was 92% (active); in test [5] (at 50.0 µM), 78.5% (active); in test [6] (setting [7]), 67%; in test [6] (setting [8]) it was 88% (active); in test [6] (at 50.0 µM), 80% (active).

As for `Oc1ccc(SCc2cc(O)ccc2O)cc1`, the growth inhibition in test [1] (setting [7]) was 9%; in test [1] (setting [8]) it was 93% (active); in test [1] (at 50.0 µM) it was 86% (active); in test [2] (setting [7]), 8%; in test [2] (setting [8]) it was 73% (active); in test [2] (at 50.0 µM), 91.2% (active). The growth inhibition is -17% in test [3] (setting [7]); 48% in test [3] (setting [8]); 84.5% (active) in test [3] (at 50.0 µM); -13% in test [4] (setting [7]); 69% in test [4] (setting [8]); 66% in test [4] (at 50.0 µM). Further, the growth inhibition in test [5] (setting [7]) was -26%; in test [5] (setting [8]), 73% (active); in test [5] (at 50.0 µM) it was 86.7% (active); in test [6] (setting [7]) it was 10%; in test [6] (setting [8]), 86% (active); in test [6] (at 50.0 µM), 82.1% (active).
